From PubChem BioAssay
ARNT TACC3 PPI: ARNT/TACC3 interaction disruption. Q9Y6A5. AlphaScreen His-ARNT PAS-B/GST-TACC3 binding, luminescence; TACC3 fragment carries E629A point mutation. inhibition, % at 9.99 µM. 390,000 tested, 0.66% active. AID 623870;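 active = mean inhibition of replicates at least 50% and at least half of replicates each reaching 50%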;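 also: 0% = complete ARNT plus TACC3 wells and 100% = ARNT alone without TACC3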
PfHsp90 set2: growth inhibition of yeast expressing Plasmodium Hsp90. S. cerevisiae expressing PfHsp90, BacTiter-Glo ATP, 48 h; yeast lacking PDR1 and PDR3 efflux regulators. 310,000 tested, 0.32% active. inhibition, % at 9.4 µM;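 active = every replicate shows inhibition above about 80%, whatever the replicate mean, limit read from the data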;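 also: 0% = DMSO neutral controls and 100% = 20 µM radicicol positive controls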
SIRT5 inh: sirtuin-5 (human) deacylase inhibition. Purified SirT5, succinyl-peptide AMC, trypsin-coupled fluorescence. Q9NXA8. inhibition, % at 15 µM. 330,000 tested, 1.1% active; in the data active = inhibition above about 15%
CASP6 VEID inh: inhibitors of human caspase-6. P55212. inhibition, % at 12.5 µM. AID 686996. 350,000 tested, 0.53% active. purified caspase-6, Z-VEID-R110 cleavage fluorescence;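 active = mean inhibition across replicates at least about 35%, with every replicate also reaching that limit, limit read from the data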;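 also: 0% = median of neutral control wells and 100% = no fluorescence left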
NSD2 inh: inhibitors of human histone methyltransferase NSD2. O96028. NSD2 peptide methylation, AlphaScreen, 120 min. inhibition, % at 12.5 µM. 310,000 tested, 0.54% active. AID 743445; in the data active = inhibition above about 50%
An asterisk follows results filed as active; . = no result shown. Only some compounds are listed: those with a hit (about 2.1% of all), similar ones and a draw of the others.

SMILES	ARNT TACC3 PPI	PfHsp90 set2	SIRT5 inh	CASP6 VEID inh	NSD2 inh
C[C@@H]1CN([C@@H](C)CO)C(=O)c2cc(NS(=O)(=O)c3cccs3)ccc2O[C@@H](C)CCCCO[C@@H]1CN(C)Cc1ccc(C(F)(F)F)cc1	2	.	19*	-2	.
COc1ccc(/C=N/NC(=O)c2ccncc2)cc1Cn1nc([N+](=O)[O-])c(Br)c1C	10	2	20*	12	-1
Cn1c(CNc2ccc(Cl)cc2)nnc1SCc1ccccc1	-6	121*	.	.	5
COc1ccc(S(=O)(=O)Nc2cccc3c2O[C@H](CN(C)C(=O)Nc2ccc(C(F)(F)F)cc2)[C@H](C)CN([C@@H](C)CO)C3=O)cc1	-6	.	9	2	.
OC[C@H]1[C@H](c2ccc(C#CC3(O)CCCC3)cc2)[C@H]2CN(Cc3cncnc3)CCCCN21	-3	.	21*	1	.
O=C(O)c1cc(N2N=C(C(F)(F)F)/C(=C/C=C/c3ccco3)C2=O)ccc1Cl	-11	-56	63*	95*	.
C[C@@H]1CN([C@H](C)CO)C(=O)c2cc(-c3cccc(F)c3)cnc2O[C@@H]1CN(C)Cc1cccnc1	-3	.	-8	-2	.
CCC(=O)N[C@H]1CC[C@H](CCn2cc(CN(C)C)nn2)O[C@@H]1CO	15	.	-6	1	.
Cc1ccc(S(=O)(=O)N(C)C[C@@H]2Oc3cc(C#Cc4ccncc4)ccc3S(=O)(=O)N([C@H](C)CO)C[C@H]2C)cc1	13	.	16*	2	.
COc1cccc2cc(C(=O)NCc3ccc(Cl)cc3)c(=O)oc12	-7	-1	1	1	3
CCC(=O)N1CC2(C1)[C@H](c1ccccc1)[C@H](CO)N2CC1CC1	.	.	-3	6	.
O=C(Nc1ccc2c(c1)nc1n2CCN(Cc2ccccc2)C1)c1cccs1	43*	-5	2	-3	-1
Cc1ccc(-c2ccc3c(c2)O[C@@H](CN(C)C)[C@H](C)CN([C@@H](C)CO)S3(=O)=O)cc1	-5	.	-3	-3	.
COc1cc(/C=C2\SC(=S)N(Nc3ncc(C(F)(F)F)cc3Cl)C2=O)ccc1O	7	106*	.	.	10
Cc1[nH][nH]c(=O)c1C(c1cc([N+](=O)[O-])ccc1O)c1c(C)[nH][nH]c1=O	16	-12	26*	8	24
O=C1C=C(Nc2ccccc2C(=O)O)c2ccccc2C1=O	36	6	3	89*	.
Cc1cc(C(=O)NCC2CCCCC2)ccc1[N+](=O)[O-]	-1	18	22*	-2	8
Cc1ccc(S(=O)(=O)N2CC[C@@H]3[C@@H](CO)Nc4ccc(C#Cc5ccccc5F)cc4[C@@H]32)cc1	9	.	-2	.	.
O=C(NC1CCCCC1)N1CC(=O)N2[C@H](C1)[C@@H](c1ccc(-c3ccccc3)cc1)[C@@H]2CO	.	.	2	2	.
CO[C@H]1CN(C)C(=O)c2ccc(NS(=O)(=O)c3ccc(C)cc3)cc2OC[C@H](C)N(C(=O)NC(C)C)C[C@@H]1C	.	.	3	2	.
COC(=O)/C=C/c1sc2nc(C)cc(C)c2c1N=CN(C)C	.	20	32*	.	-4
C[C@H](CO)N1C[C@H](C)[C@H](CN(C)C(=O)NC2CCCCC2)Oc2cc(C#Cc3cccc(F)c3)ccc2S1(=O)=O	1	.	-3	-1	.
Cc1c(C(=O)N2CCCC2)oc2ccc(Br)cc12	-9	11	1	39*	-6
COc1cccc(-n2nnc3c(=O)n(CC(=O)NCC4CCCO4)cnc32)c1 (centres undefined)	-7	-2	16*	2	.
COc1ccccc1NC(=O)CCC(=O)Nc1cc(OC)c(NC(=O)c2cccs2)cc1OC	26*	-37	-5	0	32
COc1ccc(-c2cnc3c(c2)C(=O)N([C@H](C)CO)C[C@H](C)[C@@H](CN(C)C(=O)Cc2cccnc2)O3)cc1	3	.	3	-2	.
O=C(O)[C@H]1[C@H](CO)[C@H]2Cn3c(ccc(C4=CCCCC4)c3=O)[C@H]2N1C(=O)Cc1cccnc1	.	.	-4	-2	.
CCc1ccc(OCCSc2nc3ccccc3n2CC(=O)O)cc1	-6	8	-4	9	-2
O=C(NCC[C@H]1CC[C@@H](NC(=O)c2cnccn2)[C@@H](CO)O1)c1ccc2c(c1)OCO2	2	.	-3	-1	.
COc1ccccc1S(=O)(=O)N[C@H]1CC[C@H](CC(=O)NCc2cc(F)cc(F)c2)O[C@@H]1CO	.	.	8	-1	.
